GPR151 activ = activators of human GPR151, primary screen, cell-based, PathHunter beta-arrestin, luminescence; PathHunter beta-arrestin GPR151 cells; 650,000 compounds, 1% hits; activation, % at 11.2 µM; G-protein coupled receptor 151 (Homo sapiens), Q8TDV0; in the data active = activation above about 4.9%;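 note: 0% = median of compound wells and 100% = cells with positive control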
Target sequence (Q8TDV0 whole entry, looked up): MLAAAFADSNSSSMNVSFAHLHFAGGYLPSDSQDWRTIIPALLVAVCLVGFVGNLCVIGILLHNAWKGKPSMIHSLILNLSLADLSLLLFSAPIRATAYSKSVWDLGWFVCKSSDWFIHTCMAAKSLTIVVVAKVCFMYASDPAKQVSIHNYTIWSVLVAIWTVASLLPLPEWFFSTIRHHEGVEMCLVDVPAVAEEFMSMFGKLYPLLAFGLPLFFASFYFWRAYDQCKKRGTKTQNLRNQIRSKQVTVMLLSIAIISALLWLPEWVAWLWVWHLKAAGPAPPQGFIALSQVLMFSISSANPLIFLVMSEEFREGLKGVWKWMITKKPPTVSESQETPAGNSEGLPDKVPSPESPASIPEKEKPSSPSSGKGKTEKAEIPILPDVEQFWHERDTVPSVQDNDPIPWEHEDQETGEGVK
MITF primary = MITF inhibitors, primary screen, biochemical, AlphaScreen, human | Microphthalmia-associated transcription factor (Homo sapiens), O75030 | AlphaScreen MITF homodimerization, bead proximity signal | inhibition, % at 2.6 µM | 650,000 compounds, 0.91% hits | AID 1259374, 2018; in the data active = inhibition above about 50%;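 note: 0% = vehicle wells with protein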
FBW7 activator = FBW7 E3 ligase activators, primary screen, biochemical, AlphaScreen, human; normalized activity (activation), % at 26.1 µM; AlphaScreen FBW7–phospho-cyclin E peptide binding, activator screen; AID 1259310, 2017; 650,000 compounds, 0.13% hits; in the data active = normalized activity above about 1.9%;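 note: purified mutant Fbw7 with reduced substrate affinity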
TEAD-YAP block = TEAD-YAP interaction inhibition, primary screen, TEAD-YAP interaction inhibitor project, luminescence, HEK-TIYL cells; TEAD-Gal4/YAP UAS-luciferase luminescence; inhibition, % at 9.12 µM; 640,000 compounds, 1.4% hits; AID 1259422, 2018; in the data active = inhibition above about 32%;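 note: 0% = median of test compound wells and 100% = reference inhibitor wells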
The depositor's hits bear a star; . = not tested or not shown; ! = not active in a repeat. Sampled rows, rich in hits. Any-hit rate of the full collection: about 3.4%.

SMILES | GPR151 activ | MITF primary | FBW7 activator | TEAD-YAP block
CCOC(=O)CSC1=C(C#N)C(c2ccco2)C(C(=O)Nc2ccccc2F)=C(C)N1 (stereo unspecified) | 1 | 12 | 0 | 45*
COc1ccc(-n2nc(C(=O)NCC(=O)NCCc3ccc(OC)c(OC)c3)c3ccccc3c2=O)cc1 | 0 | 2 | 1 | 17
O=C(Nc1ccccc1C(=O)O)c1ccccc1Cl | 2 | 3 | 0 | 0
COc1ccc(-c2cc(=O)c3c(O)cc(O)cc3o2)cc1 | 1 | 13 | 0 | 53*!
COC(=O)Nc1ccc(S(=O)(=O)N2CCCc3ccccc32)cc1 | 2 | 7 | 0 | 56*
COc1ccc(-c2cc(=O)c3cc(C)ccc3o2)cc1 | -5 | -9 | 0 | 18
COc1cc([N+](=O)[O-])cc(/C=N/NC(=O)c2cc(-c3ccccc3)n[nH]2)c1O | 0 | 22 | 0 | 2
Cc1ccc2c(c1)nnn2C1CCN(CC(=O)Nc2ccc3c(c2)CCC3)CC1 | 0 | 6 | 0 | 0
CCOc1ccc(C2C=C(c3ccc(F)cc3)Nc3nnnn32)cc1 (stereo unspecified) | 3 | -14 | 0 | -16
CC(=O)c1c(C)[nH]c(C(=O)Nc2nc(C)cs2)c1C | -2 | -1 | 0 | 54*
O=C(NCCN1CCOCC1)c1cccc(-c2ccc(N3CCOCC3)nc2)n1 | 2 | -7 | 0 | -1
Cn1c(=O)cc(SCC(=O)Nc2cccc(Cl)c2)c2ccccc21 | 1 | 2 | 0 | -5
Cc1c(C(=O)OCC2CCCO2)[nH]c2c1C(=O)CC(c1ccco1)C2 (stereo unspecified) | 0 | 33 | 0 | 52*
O=C(Nc1ccc2c(c1)OCO2)N1CCC(Cn2cnc3ccccc32)CC1 | 0 | 10 | 0 | -34
Cc1nnc(N/N=C/c2cc(Cl)ccc2O)[nH]c1=O | 2 | 127* | 0 | 92*
O=C(N/C(=C/c1ccccc1O)C(=O)N1CCCCC1)c1ccccc1 | -6 | -12 | 1 | 74*
COc1ccccc1NC(=O)CSc1nnc(CNC(=O)c2ccc(C)cc2)n1C | 1 | -16 | 0 | 9
O=C(N/N=C\c1cccc([N+](=O)[O-])c1O)c1cnccn1 | 1 | 77* | -1 | -7
O=C1[C@H]2[C@H]3[C@H](O)[C@H](O)C/C(=N\OC[C@@H](O)COCc4ccco4)[C@H]3CC[C@H]2C(=O)N1c1ccc(F)cc1F | -1 | 20 | 0 | .
CCCN1C(=O)c2ccc(C(=O)Nc3ccc(C(=O)O)cc3)cc2C1=O | -1 | 18 | 0 | 53*
Cn1cc([N+](=O)[O-])c(C(=O)Nc2nc3ccccc3n2Cc2ccccc2)n1 | 0 | -6 | 0 | 1
CCn1nc(C)cc1C(=O)Nc1nc(-c2ccc(C(C)C)cc2)cs1 | 2 | 7 | 0 | 38*
Clc1nc(Nc2ccccc2)c2ncn(-c3ccsc3)c2n1 | -1 | 13 | 0 | -68
CCOC(=O)c1sc(NC(=O)CSc2n[nH]c(-c3ccccc3)n2)nc1C | 0 | 14 | 0 | 4
COc1ccc(CNCc2ccccc2Cl)cc1OC | -1 | 28 | 0 | -8
SMILES | GPR151 activ | MITF primary | FBW7 activator | TEAD-YAP block
CCOc1cccc(C2CC(c3cccc(OC)c3)=NC(C(C)C)N2)c1O (stereo unspecified) | 0 | 3 | 0 | 36*
CCN(c1ccc(OC)cc1)c1ncnc2nc[nH]c12 | -1 | 6 | 1 | 37*
Nc1nc(NCc2cccc(C(F)(F)F)c2)cc(-c2csc3ccccc23)n1 | -1 | 9 | 0 | 53*
CC1=NOC(=O)/C1=C/c1ccccc1OS(=O)(=O)c1ccc(C)cc1 | 0 | 70* | 0 | 5
Cc1noc(-c2ccc(NC(=O)c3cccnc3)cc2)n1 | -10 | 13 | 0 | 43*
Cc1ccc(OCCn2cncn2)c([N+](=O)[O-])c1 | 0 | -27 | 0 | -3
NC(=O)c1ccsc1NC(=O)c1ccc2c(c1)CCCC2 | -10 | 6 | 0 | 58*
CCOc1ccc(/C=N/NC(=O)CNc2ccccc2OC)cc1 | 0 | 12 | 0 | 5
COc1ccc(C(=O)CCN2CCCCC2)cc1OC | 1 | 7 | 0 | 4
CCOc1cc(CN2CCN(Cc3cccc(OC)c3)CC2)ccc1OC | 0 | 24 | 0 | 0
CCN1/C(=C/c2ccc3cc(C)ccc3[n+]2CC)Sc2ccc(O)cc21 | 1 | 31 | -1 | 87*
O=C(c1ccccc1Br)N(Cc1cccc(Cl)c1)C1CCS(=O)(=O)C1 (stereo unspecified) | 2 | 0 | 0 | -3
O=C(N=C1N=C2C=CC(Cl)=CN2Cc2ccccc21)c1ccco1 | -7 | 6 | 0 | -43
CCOC(=O)C1CCN(C(=O)COc2ccc(C(C)(C)C)cc2)CC1 | 0 | -4 | 0 | 60*
Cc1ccc(OCC(=O)Nc2nccs2)cc1C | -1 | 9 | 0 | 75*
O=C(Nc1ccccc1F)c1ccc(S(=O)(=O)N2CCc3ccccc3C2)cc1 | 2 | 9 | 0 | 40*
COc1ccc(C2CC(=O)C3=C(C2)NC(C)=C(C(=O)OC2CCCC2)C3c2ccc(F)cc2)cc1OC (stereo unspecified) | 0 | 1 | 0 | 37*
Cc1cc(NC(=O)c2ccc(S(=O)(=O)NC3CC3)cc2)c2cc(F)cc(F)c2n1 | -1 | -11 | 0 | 48*
CC(C)CCNC(=O)CN(C(=O)c1snc(C(N)=O)c1N)c1ccccc1F | 1 | 2 | 2.1* | 0
OCc1ccc(-c2cnn3c(NCc4ccc(F)cc4)ccnc23)cc1 | -1 | -15 | 0 | -22
CC(C)n1cnc2c(NCc3nc4ccccc4[nH]3)nc(NCc3cccnc3)nc21 | -2 | 18 | 0 | 59*
Cc1cc(C)c(C(=O)/C=C/c2ccccn2)c(=O)[nH]1 | -2 | 12 | 0 | 77*
O=C(CCl)N(C1CCCC1)C1CCS(=O)(=O)C1 (stereo unspecified) | -1 | 4 | 1 | 65*
COc1ccc(OC)c(C2=NOC(C(=O)N3CCCC3)C2)c1 (stereo unspecified) | 0 | 4 | 0 | 7
Brc1ccc(-c2nc(-c3ccccn3)no2)cc1 | -10 | 4 | 0 | 90*
SMILES | GPR151 activ | MITF primary | FBW7 activator | TEAD-YAP block
O=C(/C=C/c1ccccc1)Nc1sc2c(c1C(=O)O)CCCC2 | 0 | 3 | 0 | 49*
COC(=O)c1ccc(N/C=C/C(=O)c2cccs2)cc1 | -5 | -8 | 0 | 53*
CN(C)C1=C(Nc2ccc(Cl)c(Cl)c2)C(=O)c2ccccc2C1=O | -1 | 12 | 0 | -3
CN(C)CCOC(=O)c1cc2ccccc2n1CC(=O)c1ccccc1 | 0 | 11 | 0 | -1
CC(C)NC(=O)c1ccccc1NS(=O)(=O)Cc1ccccc1 | 0 | 14 | 1 | 15
Cc1ccc(Cn2cnc3ccccc32)cc1 | 1 | 18 | 0 | 17
